{"source": "the supplement of paper PMC8728848", "assay_in_all_cases": "glycan array binding signal (z-score within array); higher = stronger binding", "conditions_in_all_cases": "glycan notation: IUPAC condensed, linker removed", "key": {"[1]": {"molecular_target": "Fuc(a1-2)Gal(b1-3)[Fuc(a1-4)]GlcNAc", "method_in_brief": "(§1)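 The Consortium for Functional Glycomics database supplied 3228 glycan arrays, of which those lacking an available protein sequence were dropped. The binding signal, a within-array Z-score, was averaged across arrays of the same protein sequence and across linkers. Negative scores can be read as non-binding.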"}, "[2]": {"molecular_target": "Fuc(a1-2)GlcNAc", "method_in_brief": "as §1"}, "[3]": {"molecular_target": "Fuc(a1-2)[GalNAc(a1-3)]Gal(b1-3)GlcNAc", "method_in_brief": "as §1"}, "[4]": {"molecular_target": "Gal(b1-3)GalNAc(b1-4)Gal(b1-4)Glc", "method_in_brief": "as §1"}, "[5]": {"molecular_target": "Gal(b1-3)GlcNAc(b1-3)Gal(b1-4)Glc", "method_in_brief": "as §1"}, "[6]": {"molecular_target": "Gal(b1-3)[Fuc(a1-4)]GlcNAc(b1-3)Gal(b1-4)[Fuc(a1-3)]GlcNAc", "method_in_brief": "as §1"}, "[7]": {"molecular_target": "Gal(b1-4)GlcNAc(b1-3)Gal(b1-4)GlcNAc(b1-3)Gal(b1-4)GlcNAc", "method_in_brief": "as §1"}, "[8]": {"molecular_target": "Gal3S6S(b1-4)GlcNAc6S", "method_in_brief": "as §1"}, "[9]": {"molecular_target": "GalNAc(a1-3)GalNAc", "method_in_brief": "as §1"}, "[10]": {"molecular_target": "GlcNAc(b1-3)Gal(b1-4)GlcNAc", "method_in_brief": "as §1"}, "[11]": {"molecular_target": "GlcNAc(b1-3)Man", "method_in_brief": "as §1"}, "[12]": {"molecular_target": "GlcNAc(b1-3)[GlcNAc(b1-6)]GalNAc", "method_in_brief": "as §1"}, "[13]": {"molecular_target": "Man(a1-2)Man(a1-3)[Man(a1-2)Man(a1-6)]Man(a1-6)[Man(a1-2)Man(a1-2)Man(a1-3)]Man(b1-4)GlcNAc(b1-4)GlcNAc", "method_in_brief": "as §1"}, "[14]": {"molecular_target": "Man(a1-2)Man(a1-6)[Man(a1-3)]Man(a1-6)[Man(a1-2)Man(a1-2)Man(a1-3)]Man", "method_in_brief": "as §1"}, "[15]": {"molecular_target": "Man(a1-3)[Man(a1-6)]Man(a1-6)[Man(a1-2)Man(a1-3)]Man(b1-4)GlcNAc(b1-4)GlcNAc", "method_in_brief": "as §1"}, "[16]": {"molecular_target": "Man(a1-3)[Man(a1-6)]Man(a1-6)[Man(a1-3)]Man(b1-4)GlcNAc(b1-4)GlcNAc", "method_in_brief": "as §1"}, "[17]": {"molecular_target": "Neu5Ac(a2-3)Gal(b1-3)GalNAc(b1-3)Gal(a1-4)Gal(b1-4)Glc", "method_in_brief": "as §1"}, "[18]": {"molecular_target": "Neu5Ac(a2-3)Gal(b1-3)GlcNAc6S", "method_in_brief": "as §1"}, "[19]": {"molecular_target": "Neu5Ac(a2-3)Gal(b1-3)[Neu5Ac(a2-3)Gal(b1-4)]GlcNAc", "method_in_brief": "as §1"}, "[20]": {"molecular_target": "Neu5Ac(a2-3)Gal(b1-4)[Fuc(a1-3)]GlcNAc(b1-3)Gal(b1-4)GlcNAc", "method_in_brief": "as §1"}, "[21]": {"molecular_target": "Neu5Ac(a2-3)Gal(b1-4)[Fuc(a1-3)]GlcNAc(b1-3)Gal(b1-4)[Fuc(a1-3)]GlcNAc(b1-3)Gal(b1-4)[Fuc(a1-3)]GlcNAc", "method_in_brief": "as §1"}, "[22]": {"molecular_target": "Neu5Ac(a2-3)Gal(b1-4)[Fuc(a1-3)]GlcNAc(b1-6)[Gal(b1-3)]GalNAc", "method_in_brief": "as §1"}, "[23]": {"molecular_target": "Neu5Ac(a2-3)Gal6S(b1-4)[Fuc(a1-3)]GlcNAc", "method_in_brief": "as §1"}, "[24]": {"molecular_target": "Neu5Ac(a2-3)GalNAc(b1-4)GlcNAc", "method_in_brief": "as §1"}, "[25]": {"molecular_target": "Neu5Ac(a2-6)Gal(b1-4)GlcNAc(b1-3)Gal(b1-4)[Fuc(a1-3)]GlcNAc(b1-3)Gal(b1-4)[Fuc(a1-3)]GlcNAc", "method_in_brief": "as §1"}, "[26]": {"molecular_target": "Neu5Ac(a2-8)Neu5Ac(a2-8)Neu5Ac(a2-3)Gal(b1-4)Glc", "method_in_brief": "as §1"}, "[27]": {"molecular_target": "Neu5Ac(a2-8)Neu5Ac(a2-8)Neu5Ac(a2-3)[GalNAc(b1-4)]Gal(b1-4)Glc", "method_in_brief": "as §1"}, "[28]": {"molecular_target": "Fuc(a1-2)[Gal(a1-3)]Gal(b1-4)[Fuc(a1-3)]GlcNAc", "method_in_brief": "as §1"}, "[29]": {"molecular_target": "Fuc(a1-3)[Gal(b1-4)]GlcNAc(b1-3)Gal(b1-3)[Fuc(a1-4)]GlcNAc", "method_in_brief": "as §1"}, "[30]": {"molecular_target": "Fuc(a1-3)[Gal(b1-4)]GlcNAc(b1-4)Gal(b1-4)[Fuc(a1-3)]GlcNAc", "method_in_brief": "as §1"}, "[31]": {"molecular_target": "Fuc(a1-4)GlcNAc", "method_in_brief": "as §1"}, "[32]": {"molecular_target": "Gal(a1-3)[Gal(a1-4)]Gal(b1-4)GlcNAc", "method_in_brief": "as §1"}, "[33]": {"molecular_target": "Gal(a1-4)GlcNAc", "method_in_brief": "as §1"}, "[34]": {"molecular_target": "Gal(b1-2)Gal", "method_in_brief": "as §1"}, "[35]": {"molecular_target": "Gal(b1-4)GlcNAc(b1-6)[Gal(b1-3)]GalNAc", "method_in_brief": "as §1"}, "[36]": {"molecular_target": "Man(a1-3)[Man(a1-6)]Man", "method_in_brief": "as §1"}, "[37]": {"molecular_target": "Man(a1-3)[Man(a1-6)]Man(a1-6)[Man(a1-3)]Man", "method_in_brief": "as §1"}, "[38]": {"molecular_target": "Man(a1-3)[Man(a1-6)]Man(b1-4)GlcNAc(b1-4)GlcNAc", "method_in_brief": "as §1"}, "[39]": {"molecular_target": "Neu5Ac(a2-3)Gal(b1-3)GalNAc6S", "method_in_brief": "as §1"}, "[40]": {"molecular_target": "Neu5Ac(a2-3)Gal6S(b1-4)GlcNAc", "method_in_brief": "as §1"}, "[41]": {"molecular_target": "Neu5Ac(a2-3)[GalNAc(b1-4)]Gal(b1-4)Glc", "method_in_brief": "as §1"}, "[42]": {"molecular_target": "Neu5Ac(a2-3)[GalNAc(b1-4)]Gal(b1-4)GlcNAc", "method_in_brief": "as §1"}, "[43]": {"molecular_target": "Neu5Ac(a2-6)Gal(b1-4)GlcNAc", "method_in_brief": "as §1"}, "[44]": {"molecular_target": "Neu5Ac(a2-6)Gal(b1-4)GlcNAc(b1-2)Man(a1-6)[Gal(b1-4)GlcNAc(b1-2)Man(a1-3)]Man(b1-4)GlcNAc(b1-4)GlcNAc", "method_in_brief": "as §1"}, "[45]": {"molecular_target": "Neu5Ac(a2-8)Neu5Ac(a2-8)Neu5Ac(a2-8)Neu5Ac(a2-3)[GalNAc(b1-4)]Gal(b1-4)Glc", "method_in_brief": "as §1"}, "[46]": {"molecular_target": "Neu5Gc(a2-3)Gal(b1-4)GlcNAc", "method_in_brief": "as §1"}}, "note": "About 410 targets per protein were measured; listed, in parts, are those with the strongest signals and a random draw of the rest.", "data": [{"binder": "CD83 (Homo sapiens) (protein) MSRGLQLLLLSCAYSLAPATPEVKVACSEDVDLPCTAPWDPQVPYTVSWVKLLEGGEERMETPQEDHLRGQHYHQKGQNGSFDAPNERPYSLKIRNTTSCNSGTYRCTLQDPDGQRNLSGKVILRVTGCPAQRKEETFKKYRAETSEQKLISEEDLSRGSDDDDKAEPRGP", "values": [{"measurement": "glycan array binding signal (z-score)", "setting": "[1]", "value": -0.388}, {"measurement": "glycan array binding signal (z-score)", "setting": "[2]", "value": -0.045}, {"measurement": "glycan array binding signal (z-score)", "setting": "[3]", "value": -0.222}, {"measurement": "glycan array binding signal (z-score)", "setting": "[4]", "value": -0.09}, {"measurement": "glycan array binding signal (z-score)", "setting": "[5]", "value": -0.32}, {"measurement": "glycan array binding signal (z-score)", "setting": "[6]", "value": -0.243}, {"measurement": "glycan array binding signal (z-score)", "setting": "[7]", "value": -0.142}, {"measurement": "glycan array binding signal (z-score)", "setting": "[8]", "value": -0.129}, {"measurement": "glycan array binding signal (z-score)", "setting": "[9]", "value": -0.329}, {"measurement": "glycan array binding signal (z-score)", "setting": "[10]", "value": -0.162}, {"measurement": "glycan array binding signal (z-score)", "setting": "[11]", "value": -0.188}, {"measurement": "glycan array binding signal (z-score)", "setting": "[12]", "value": -0.453}, {"measurement": "glycan array binding signal (z-score)", "setting": "[13]", "value": 2.96}, {"measurement": "glycan array binding signal (z-score)", "setting": "[14]", "value": -0.272}, {"measurement": "glycan array binding signal (z-score)", "setting": "[15]", "value": 11.7}, {"measurement": "glycan array binding signal (z-score)", "setting": "[16]", "value": 0.723}, {"measurement": "glycan array binding signal (z-score)", "setting": "[17]", "value": 0.647}, {"measurement": "glycan array binding signal (z-score)", "setting": "[18]", "value": 8.93}, {"measurement": "glycan array binding signal (z-score)", "setting": "[19]", "value": -0.458}, {"measurement": "glycan array binding signal (z-score)", "setting": "[20]", "value": 0.381}, {"measurement": "glycan array binding signal (z-score)", "setting": "[21]", "value": -0.243}, {"measurement": "glycan array binding signal (z-score)", "setting": "[22]", "value": -0.12}, {"measurement": "glycan array binding signal (z-score)", "setting": "[23]", "value": -0.131}, {"measurement": "glycan array binding signal (z-score)", "setting": "[24]", "value": -0.291}, {"measurement": "glycan array binding signal (z-score)", "setting": "[25]", "value": 0.014}, {"measurement": "glycan array binding signal (z-score)", "setting": "[26]", "value": 3.7}, {"measurement": "glycan array binding signal (z-score)", "setting": "[27]", "value": 2.88}]}, {"binder": "HFR-1 (Triticum aestivum) (protein) MSPQSFTLETTTTTPAAKGSDPSYFQSAPACHEMIQHKELLLHLYAYQNVQKTPDANQAVIVESKRPECFGILAANDWTVYDGPAHNANLVAHAQGLHLGASMAKENWFICFNMVFVNQRFTGSSFKVMGDFQGTAHNGEWAIVGGTGEFAYAQGVIAFKKTQQSERNARMELHVRAMCLSFLRPLLSLGDGSAVAKIGPWGKMSGELLDIPSTPQRLERITIRHGVVIDSLAFSFIDKAGEPYNVGPWGGRRGDNKDTIELAPSEIVTEVSGTVGIFAEDNVEYNAIASLTITTNHRPYGPFGETQSTPFSVPVQDNNNIVGFFACAGKYVEALGVYVRSPVST", "values": [{"measurement": "glycan array binding signal (z-score)", "setting": "[1]", "value": -0.201}, {"measurement": "glycan array binding signal (z-score)", "setting": "[28]", "value": -0.225}, {"measurement": "glycan array binding signal (z-score)", "setting": "[29]", "value": -0.224}, {"measurement": "glycan array binding signal (z-score)", "setting": "[30]", "value": -0.165}, {"measurement": "glycan array binding signal (z-score)", "setting": "[31]", "value": -0.057}, {"measurement": "glycan array binding signal (z-score)", "setting": "[32]", "value": -0.199}, {"measurement": "glycan array binding signal (z-score)", "setting": "[33]", "value": -0.22}, {"measurement": "glycan array binding signal (z-score)", "setting": "[34]", "value": 0.042}, {"measurement": "glycan array binding signal (z-score)", "setting": "[35]", "value": -0.206}, {"measurement": "glycan array binding signal (z-score)", "setting": "[14]", "value": -0.214}, {"measurement": "glycan array binding signal (z-score)", "setting": "[36]", "value": 4.93}, {"measurement": "glycan array binding signal (z-score)", "setting": "[15]", "value": 6.43}, {"measurement": "glycan array binding signal (z-score)", "setting": "[37]", "value": 7.26}, {"measurement": "glycan array binding signal (z-score)", "setting": "[16]", "value": 7.87}, {"measurement": "glycan array binding signal (z-score)", "setting": "[38]", "value": 5.48}, {"measurement": "glycan array binding signal (z-score)", "setting": "[39]", "value": -0.218}, {"measurement": "glycan array binding signal (z-score)", "setting": "[40]", "value": -0.213}, {"measurement": "glycan array binding signal (z-score)", "setting": "[41]", "value": -0.024}, {"measurement": "glycan array binding signal (z-score)", "setting": "[42]", "value": -0.165}, {"measurement": "glycan array binding signal (z-score)", "setting": "[43]", "value": -0.223}, {"measurement": "glycan array binding signal (z-score)", "setting": "[44]", "value": -0.222}, {"measurement": "glycan array binding signal (z-score)", "setting": "[45]", "value": 0.01}, {"measurement": "glycan array binding signal (z-score)", "setting": "[46]", "value": -0.221}]}]}
